Out of some 360,000 compounds screened, about 2,900 (0.81%) were called active. The full list was thinned out, with actives kept by preference. A number with no mark means an inactive call.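 The calls were made as follows: active = inhibition above the mean inhibition across every tested compound plus 3 SD (cut at about 22% in these data); inactive = the rest.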
These molecules were tested against Perilipin-5 (Homo sapiens) + 1-acylglycerol-3-phosphate O-acyltransferase ABHD5 (Homo sapiens) (UniProt Q00G26+Q8WTS1) (assay: ABHD5-PLIN5 interaction inhibitors, primary screen, cell lysate, split luciferase complementation, luminescence (AID 602281;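 also: 0% = DMSO only wells and the 100% control is not disclosed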)). Conditions: Split G. princeps luciferase complementation, 4 h, at 4 µM, hits give high values.
Chain of Perilipin-5 (Homo sapiens) + 1-acylglycerol-3-phosphate O-acyltransferase ABHD5 (Homo sapiens) (Q00G26 whole entry, looked up): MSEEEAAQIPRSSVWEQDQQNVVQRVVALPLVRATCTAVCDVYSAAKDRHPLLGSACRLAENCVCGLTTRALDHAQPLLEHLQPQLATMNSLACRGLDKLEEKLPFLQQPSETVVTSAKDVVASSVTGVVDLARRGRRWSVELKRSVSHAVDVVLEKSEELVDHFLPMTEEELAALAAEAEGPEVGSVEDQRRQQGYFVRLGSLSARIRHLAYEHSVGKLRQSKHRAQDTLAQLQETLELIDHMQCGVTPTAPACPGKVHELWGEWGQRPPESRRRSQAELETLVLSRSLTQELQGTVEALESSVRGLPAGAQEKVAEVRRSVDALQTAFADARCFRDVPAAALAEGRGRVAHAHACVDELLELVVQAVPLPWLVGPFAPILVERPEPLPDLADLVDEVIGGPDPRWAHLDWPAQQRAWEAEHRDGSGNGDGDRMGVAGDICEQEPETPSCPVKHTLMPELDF
Chain of Perilipin-5 (Homo sapiens) + 1-acylglycerol-3-phosphate O-acyltransferase ABHD5 (Homo sapiens) (Q8WTS1 whole entry, looked up): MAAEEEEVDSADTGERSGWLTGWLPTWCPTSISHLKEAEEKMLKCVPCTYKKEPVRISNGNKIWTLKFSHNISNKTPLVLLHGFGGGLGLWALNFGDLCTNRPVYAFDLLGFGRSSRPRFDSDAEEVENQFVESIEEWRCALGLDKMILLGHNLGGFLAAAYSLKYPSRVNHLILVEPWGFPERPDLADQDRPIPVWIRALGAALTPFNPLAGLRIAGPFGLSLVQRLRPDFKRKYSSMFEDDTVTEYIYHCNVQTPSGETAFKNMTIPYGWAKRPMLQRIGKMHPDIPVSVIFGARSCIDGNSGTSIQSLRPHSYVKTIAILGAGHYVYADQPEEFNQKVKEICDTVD

**Q.** How did the inhibition turn out when `O=C(NC1CCCCCCC1)c1cccs1` was run?
**A.** The inhibition was -5.96%.

**Q.** Which inhibition does the source give for `COc1ccc(C2=NOC3(CC(=O)N(c4ccc(Cl)cc4)C3=O)C2)c(OC)c1` (centres undefined) here?
**A.** The inhibition was 0.13%.

**Q.** Which inhibition does the source give for `Cc1ccc(NC(=O)CCC(=O)c2ccc(Br)cc2)cc1` here?
**A.** The inhibition was 4.03%.

**Q.** With `O=C(O)c1ccc2c(=O)n3c(nc2c1)/C(=C/c1ccc(Cl)c([N+](=O)[O-])c1)CC3` as the molecule, how does the inhibition read?
**A.** Its inhibition is 3.3%.

**Q.** With `CCc1ccccc1NC(=O)/C(=C/c1ccccc1)c1ccccc1` as the molecule, how does the inhibition read?
**A.** Its inhibition is -13.9%.

**Q.** `Cc1ccc2c(c1)C1CN(C)CCC1N2S(=O)(=O)c1ccc(Oc2ccc([N+](=O)[O-])cc2)cc1` (centres undefined) was tested. Which inhibition did it give?
**A.** The inhibition was 15.8%.

**Q.** For `CNS(=O)(=O)c1cccc(C(=O)OCCCC(=O)c2ccccc2)c1`, which inhibition is on record?
**A.** The inhibition was 5.65%.

**Q.** Which inhibition does the source give for `Cc1[nH]c2ccccc2c1C(=O)C(C)Sc1nnc(C2CC2)o1` (centres undefined) here?
**A.** Its inhibition is -5.93%.

**Q.** For `CCCOc1ccc(C(=O)C(CCC(CNCC)C(=O)c2ccc(OCCC)cc2)CNCC)cc1` (centres undefined), which inhibition is on record?
**A.** Its inhibition is 34.9% (active).

**Q.** For `Cc1cc(C)n(CC(O)COc2ccc(C(C)(C)C)cc2)n1` (centres undefined), which inhibition is on record?
**A.** Its inhibition is -1.93%.

**Q.** How did the inhibition turn out when `CCN(CC)c1ccc(NC(=O)c2ccc(Cl)nc2)cc1` was run?
**A.** Its inhibition is -1.77%.

**Q.** How did the inhibition turn out when `Cc1ccc2nc(-c3ccco3)c(Cc3cccc(Cl)c3)n2c1` was run?
**A.** Its inhibition is 32.1% (active).

**Q.** With `COc1ccc(N/C=C(\C2OC(=O)c3ccccc32)[N+](=O)[O-])cc1` (centres undefined) as the molecule, how does the inhibition read?
**A.** Its inhibition is 42.9% (active).

**Q.** With `Cc1c(CCOC(=O)c2cc([N+](=O)[O-])ccc2Cl)sc[n+]1CCCCS(=O)(=O)[O-]` as the molecule, how does the inhibition read?
**A.** The inhibition was 7.78%.

**Q.** For `CCCCN(Cc1ccccc1)C(=O)C1CCN(Cc2sccc2C)CC1`, which inhibition is on record?
**A.** Its inhibition is 1.95%.

**Q.** Which inhibition does the source give for `COc1ccccc1CNS(=O)(=O)c1cc(C(=O)NCc2ccccn2)c(Cl)cc1Cl` here?
**A.** Its inhibition is 2.36%.

**Q.** `Cc1cccc(C)c1NC(=O)CCCSc1nnc(-c2ccco2)n1-c1ccccc1` was tested. Which inhibition did it give?
**A.** Its inhibition is -1.49%.

**Q.** Which inhibition does the source give for `CCN(CC(=O)Nc1c(F)cccc1F)C(=O)c1ccc(S(=O)(=O)N2CCCCC2)cc1` here?
**A.** Its inhibition is 0.66%.

**Q.** `COc1cc(/C=C/CNC[C@H]2O[C@@H](n3cnc(C(N)=O)n3)[C@H](O)[C@@H]2O)ccc1O` was tested. Which inhibition did it give?
**A.** The inhibition was 9.45%.

**Q.** With `O=C(/C=C(O)/C=C/c1ccc(O)cc1)/C=C/c1ccc(O)cc1` as the molecule, how does the inhibition read?
**A.** Its inhibition is 35.1% (active).

**Q.** Which inhibition does the source give for `CCC(C(=O)OCCN(CC)CC)c1ccccc1` (centres undefined) here?
**A.** The inhibition was 49.6% (active).

**Q.** For `CC(=O)OCCOCn1cnn2c(=O)c(Br)c(C)nc12`, which inhibition is on record?
**A.** The inhibition was -1.92%.

**Q.** Which inhibition does the source give for `CC(N)C12CC3CC(CC(O)(C3)C1)C2` (centres undefined) here?
**A.** Its inhibition is -6.3%.

**Q.** Which inhibition does the source give for `CN(C)NC(=O)c1csnc1-c1c(Cl)cccc1Cl` here?
**A.** Its inhibition is -5.5%.

**Q.** How did the inhibition turn out when `N#Cc1ccc(C(=O)OCC(=O)NC(=O)NC2CCCCC2)cc1` was run?
**A.** The inhibition was -1.6%.

**Q.** How did the inhibition turn out when `C=C(C)C(=O)O[C@H]1C/C(C)=C\C(=O)/C=C(\C)[C@H](O)[C@@H]2OC(=O)C(=C)[C@@H]21` was run?
**A.** Its inhibition is 27% (active).

**Q.** Which inhibition does the source give for `NC[C@H](Cc1ccccc1)NCCc1cc(C(F)(F)F)cc(C(F)(F)F)c1` here?
**A.** Its inhibition is 5.8%.

**Q.** Which inhibition does the source give for `O=C(c1c(F)cccc1F)N1CCN(S(=O)(=O)c2ccc3c(c2)OCCO3)CC1` here?
**A.** Its inhibition is -12.9%.

**Q.** For `O=C(O)CCn1cc(/C=C/C(=O)c2ccc(Cl)cc2)c(-c2cccc(Br)c2)n1`, which inhibition is on record?
**A.** The inhibition was 22.9% (active).

**Q.** With `Cc1cccc(C)c1NC(=O)C(c1ccc(C(F)(F)F)cc1)n1c(=O)c(-c2ccco2)nc2ccccc21` (centres undefined) as the molecule, how does the inhibition read?
**A.** The inhibition was 74.7% (active).

**Q.** How did the inhibition turn out when `CCOc1ccc(CCN2C(=O)C(=O)N([C@@H](Cc3ccc(O)cc3)CN3CCC[C@H]3CN3C(=O)C(=O)NC[C@@H]3CC(C)C)C[C@@H]2Cc2ccccc2)cc1` was run?
**A.** The inhibition was 3.51%.

**Q.** How did the inhibition turn out when `C=CCNC(=O)/C=C/c1ccc(C(C)C)cc1` was run?
**A.** Its inhibition is -1.9%.

**Q.** Which inhibition does the source give for `CC1(C(=O)NS(=O)(=O)c2ccc(C#N)cc2)CCN1C(=O)c1ccc(C2CCCCC2)cc1` (centres undefined) here?
**A.** The inhibition was -0.02%.

**Q.** For `CCNC(=O)CC1C(=O)N(c2ccc(OC)cc2)C(=O)N1CCOC` (centres undefined), which inhibition is on record?
**A.** The inhibition was 2.8%.

— PubChem BioAssay AID602281 (The Scripps Research Institute Molecular Screening Center, 2012)
